Assay outcomes: PubChem, several laboratories
A selection: hits, their analogues and other compounds. The true share with any hit is near 3.8%.
Mtb FBA inh: inhibits M. tuberculosis FBA enzyme; actives 2.3% (n = 360,000); P9WQA3; purified M. tuberculosis FBA, fluorescence read-out; inhibition, % at 1 µM; in the data active = inhibition above about 27%
Target sequence (P9WQA3 whole entry, looked up): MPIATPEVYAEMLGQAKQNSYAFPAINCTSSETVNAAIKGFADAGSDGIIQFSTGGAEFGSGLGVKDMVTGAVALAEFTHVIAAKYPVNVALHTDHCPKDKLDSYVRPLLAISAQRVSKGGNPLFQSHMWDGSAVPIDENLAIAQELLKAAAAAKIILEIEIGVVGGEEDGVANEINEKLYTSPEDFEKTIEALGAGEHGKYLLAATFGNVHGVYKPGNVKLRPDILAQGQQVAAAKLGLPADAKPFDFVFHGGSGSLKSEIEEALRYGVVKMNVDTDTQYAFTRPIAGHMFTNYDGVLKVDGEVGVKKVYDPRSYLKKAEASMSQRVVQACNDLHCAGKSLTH
Mtb hypoxia rep: inhibitors of hypoxia-regulated fluorescent reporter in Mycobacterium tuberculosis. M. tuberculosis hypoxia-regulated fluorescent reporter, fluorescence. fluorescence inhibition, % (test concentration not listed). actives 0.1% (n = 300,000). AID 1159583; in the data active = fluorescence inhibition mostly above about 23%, no sharp cut-off; inactive = mostly below about 17%
Y pestis TopoI: Y. pestis Topo-I inhibition via cleavage products. Y. pestis Topo-I cleavage product accumulation, plate reader. activity, % at 10 µM. actives 0.064% (n = 360,000). AID 504884; in the data active = activity above about 50%, passing the limit was not always enough
PrP 5UTR inh: inhibition of PrP 5' UTR reporter expression; cell-based PrP 5' UTR mRNA reporter, plate reader; inhibition, % (test concentration not listed); actives 0.35% (n = 340,000); AID 488862; in the data active = inhibition above about 52%
GDH-TPI inh: counter-screen for M. tuberculosis FBA inhibitors: GDH-TPI coupled enzymes | AID 588335 | actives 1.2% (n = 360,000) | inhibition, % at 4.8 µM | GDH-TPI coupled enzyme counterscreen, NADH absorbance; in the data active = inhibition above about 30%
PrPC TRFRET: inhibitors of human cell surface prion protein PrPC; TR-FRET read-out; actives 0.43% (n = 370,000); AID 720596; inhibition, % at 13.8 µM; P04156; in the data active = inhibition above about 24%
Each line names hits and unclear results; the compound was inactive in the other large screens.

CC1=CC(c2ccccc2)n2nc(N3C(=O)c4ccccc4C3=O)nc2N1 (stereo not drawn)	Mtb FBA inh 30
COc1cc(C=NNc2ccc(C(=O)O)cc2)cc(OC)c1OC	none (no result: Mtb FBA inh, Y pestis TopoI, PrP 5UTR inh, GDH-TPI inh, PrPC TRFRET)
O=C1CC(c2ccccc2)n2nc(N3C(=O)c4ccccc4C3=O)nc2N1 (stereo not drawn)	none (no result: Mtb hypoxia rep)
Cc1cc(C)c(S(=O)(=O)ON2C(=O)c3ccccc3C2=O)cc1C	Mtb FBA inh 37
COC(=O)Cc1c(C)c2ccc(OCC(=O)NC3CCS(=O)(=O)C3)cc2oc1=O (stereo not drawn)	Mtb FBA inh 140.2
Cc1ccc2c([N+](=O)[O-])cccc2n1	none
CC1CN(c2oc(-c3cccs3)nc2C#N)CC(C)O1 (stereo not drawn)	Mtb FBA inh active (no result: Mtb hypoxia rep)
C=CC1c2cccc(C)c2N(S(=O)(=O)c2ccc(C)cc2)C(c2ccccc2)C1(C#N)S(=O)(=O)c1ccccc1 (stereo not drawn)	none (no result: Mtb FBA inh, Y pestis TopoI, PrP 5UTR inh, GDH-TPI inh, PrPC TRFRET)
COCC(=O)O[C@]1(CCN(C)CCCc2nc3ccccc3[nH]2)CCc2cc(F)ccc2C1C(C)C (stereo partly drawn)	none (no result: Mtb FBA inh, Y pestis TopoI, PrP 5UTR inh, GDH-TPI inh, PrPC TRFRET)
CCOC(=O)N1CCC(Nc2c(-c3ccc(C)cc3)c(=O)c2=O)CC1	GDH-TPI inh 36
CCOc1ccc(/C=N/NC(=O)c2ccc3nc[nH]c3c2)cc1OC	GDH-TPI inh 41.6 (no result: Mtb hypoxia rep, PrP 5UTR inh)
COC(=O)c1ccc(Nc2cc(C)nc3ccccc23)cc1	GDH-TPI inh 42
CC(=NNS(=O)(=O)c1ccc(CC(C)C)cc1)c1ccncc1	none (no result: Mtb FBA inh, Y pestis TopoI, PrP 5UTR inh, GDH-TPI inh, PrPC TRFRET)
COc1cccc(C=NNC(=O)c2ccc(-n3cnnn3)cc2)c1	none (no result: Mtb FBA inh, Y pestis TopoI, PrP 5UTR inh, GDH-TPI inh, PrPC TRFRET)
O=C(N/N=C/c1ccc2c(c1)OCO2)c1ccc2ccccc2n1	GDH-TPI inh 32 (no result: Mtb hypoxia rep)
COCCCNC(=O)c1cc2cc3cc(OC)ccc3nc2o1	Mtb FBA inh 121.5
Nc1ccc(-c2nc3c(ccc4ccccc43)[nH]2)cc1	Mtb FBA inh active, GDH-TPI inh 42
Cc1nc(SCC(=O)O)c2oc3ccccc3c2n1	none
COc1ccc2cc(C(=O)NCc3ccco3)c(=Nc3ccc(C(=O)O)cc3)oc2c1	none
COc1ccc(NC(C)C(=O)NN=Cc2ccc([N+](=O)[O-])s2)cc1 (stereo not drawn)	Mtb hypoxia rep 43.3 (no result: Mtb FBA inh, Y pestis TopoI, PrP 5UTR inh, GDH-TPI inh, PrPC TRFRET)
Oc1ccc(Cl)cc1CN1CCN(Cc2ccccc2)CC1	GDH-TPI inh 63.4
COc1cccc(C(=O)Nc2cc(-c3cn4cccnc4n3)ccc2C)c1	Mtb FBA inh active
O=C(COCc1ccccc1)NC(Cc1ccc(O)cc1)C(=O)O (stereo not drawn)	none (no result: Mtb FBA inh, Y pestis TopoI, PrP 5UTR inh, GDH-TPI inh, PrPC TRFRET)
CCN(CC)CCNC(=O)c1cc2cc3ccc(OC)cc3nc2o1	Mtb FBA inh active
COCCNC(=S)N(CCCO)Cc1cc2cc3c(cc2[nH]c1=O)OCO3	none (no result: Mtb hypoxia rep, PrP 5UTR inh)
O=C(C1=CC(C2CCCCC2)CC(OCc2ccc(CO)cc2)O1)N1CCN(Cc2ccc3c(c2)OCO3)CC1 (stereo not drawn)	none (no result: Mtb FBA inh, Y pestis TopoI, PrP 5UTR inh, GDH-TPI inh, PrPC TRFRET)
COc1ccc(/C=C\C(=O)NCC(=O)N/N=C/c2ccc(O)cc2O)cc1	GDH-TPI inh 67.5 (no result: Mtb hypoxia rep, PrP 5UTR inh)
CC1CN(Cc2cc(=O)oc3cc(O)ccc23)CC(C)O1 (stereo not drawn)	Mtb FBA inh 160.9
CC(/C=C/C=C/c1ccccc1)=N/NC(=O)CNc1ccc(C)cc1	GDH-TPI inh 33 (no result: Mtb hypoxia rep)
CCCN(C=Nc1sc2c(c1C#N)CCCCC2)CCC	none (no result: Mtb FBA inh, Y pestis TopoI, PrP 5UTR inh, GDH-TPI inh, PrPC TRFRET)
Cc1ccn2c(C(=O)N/N=C\c3ccccc3[N+](=O)[O-])c(C)nc2c1	GDH-TPI inh 44 (no result: Mtb hypoxia rep)
O=C(N/N=C/c1ccc([N+](=O)[O-])o1)c1cc(-c2cccc(Br)c2)nc2ccccc12	GDH-TPI inh 39.2 (no result: Mtb hypoxia rep)
CCOc1ccc(-n2c(C)cc(C=NN(C)C)c2C)cc1	none (no result: Mtb FBA inh, Y pestis TopoI, PrP 5UTR inh, GDH-TPI inh, PrPC TRFRET)
O=C(CSc1nc2ccccc2o1)NN=Cc1ccco1	none (no result: Mtb FBA inh, Y pestis TopoI, PrP 5UTR inh, GDH-TPI inh, PrPC TRFRET)
CC(C)(C)OC(=O)CC1CC=CCC(CC(=O)NC(CO)Cc2ccccc2)C(=O)NCC(c2ccccc2)OC1=O (stereo not drawn)	none (no result: Mtb FBA inh, Y pestis TopoI, PrP 5UTR inh, GDH-TPI inh, PrPC TRFRET)
CCCNc1oc(-c2cccc3ccccc23)nc1C#N	Mtb FBA inh 148
COc1ccccc1C=NNC(=O)CC(=O)NCc1cccnc1	none (no result: Mtb FBA inh, Y pestis TopoI, PrP 5UTR inh, GDH-TPI inh, PrPC TRFRET)
CC(=O)Nc1cc(C(F)(F)F)ccc1N1CCOCC1	none
Cc1ccc(C(=O)N/N=C/C=C/c2ccccc2)o1	GDH-TPI inh 52 (no result: Mtb hypoxia rep)
CCOC(=O)CNc1c(-c2ccc(F)cc2)nc2cnccn12	Mtb FBA inh 87
O=C(O)c1ccc(/C=N/Nc2ncc(C(F)(F)F)cc2Cl)cc1	GDH-TPI inh 37 (no result: Mtb hypoxia rep)
N#Cc1nc(COc2ccccc2)oc1N1CCOCC1	none
COc1cc(C=NNc2ccc(S(N)(=O)=O)cc2[N+](=O)[O-])cc(OC)c1O	none (no result: Mtb FBA inh, Y pestis TopoI, PrP 5UTR inh, GDH-TPI inh, PrPC TRFRET)
CCCCNc1c(-c2ccc(OC)c(SC3CCCCC3)c2)nc2cnccn12	none (no result: PrPC TRFRET)
CC1Oc2ccccc2C=C1C=NNc1ccc(C(=O)O)cc1 (stereo not drawn)	none (no result: Mtb FBA inh, Y pestis TopoI, PrP 5UTR inh, GDH-TPI inh, PrPC TRFRET)
